{
  "source": "paper PMC4336329",
  "about": "(PLoS ONE, 2015)",
  "note": "In all, about 310,000 compounds went through this assay and about 14,000 (4.5%) showed an effect of 50% or more. Effects have a minus sign here. What follows is part of a selection rich in strong results, with near analogues and random picks from the rest.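 Further: peak tail current of the secondary pulse compared with the same well before compound.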",
  "data": [
    {"target": "human ether-à-go-go-related gene (hERG) potassium channel (human, UniProt Q12809)", "sequence (Q12809 whole entry, looked up)": "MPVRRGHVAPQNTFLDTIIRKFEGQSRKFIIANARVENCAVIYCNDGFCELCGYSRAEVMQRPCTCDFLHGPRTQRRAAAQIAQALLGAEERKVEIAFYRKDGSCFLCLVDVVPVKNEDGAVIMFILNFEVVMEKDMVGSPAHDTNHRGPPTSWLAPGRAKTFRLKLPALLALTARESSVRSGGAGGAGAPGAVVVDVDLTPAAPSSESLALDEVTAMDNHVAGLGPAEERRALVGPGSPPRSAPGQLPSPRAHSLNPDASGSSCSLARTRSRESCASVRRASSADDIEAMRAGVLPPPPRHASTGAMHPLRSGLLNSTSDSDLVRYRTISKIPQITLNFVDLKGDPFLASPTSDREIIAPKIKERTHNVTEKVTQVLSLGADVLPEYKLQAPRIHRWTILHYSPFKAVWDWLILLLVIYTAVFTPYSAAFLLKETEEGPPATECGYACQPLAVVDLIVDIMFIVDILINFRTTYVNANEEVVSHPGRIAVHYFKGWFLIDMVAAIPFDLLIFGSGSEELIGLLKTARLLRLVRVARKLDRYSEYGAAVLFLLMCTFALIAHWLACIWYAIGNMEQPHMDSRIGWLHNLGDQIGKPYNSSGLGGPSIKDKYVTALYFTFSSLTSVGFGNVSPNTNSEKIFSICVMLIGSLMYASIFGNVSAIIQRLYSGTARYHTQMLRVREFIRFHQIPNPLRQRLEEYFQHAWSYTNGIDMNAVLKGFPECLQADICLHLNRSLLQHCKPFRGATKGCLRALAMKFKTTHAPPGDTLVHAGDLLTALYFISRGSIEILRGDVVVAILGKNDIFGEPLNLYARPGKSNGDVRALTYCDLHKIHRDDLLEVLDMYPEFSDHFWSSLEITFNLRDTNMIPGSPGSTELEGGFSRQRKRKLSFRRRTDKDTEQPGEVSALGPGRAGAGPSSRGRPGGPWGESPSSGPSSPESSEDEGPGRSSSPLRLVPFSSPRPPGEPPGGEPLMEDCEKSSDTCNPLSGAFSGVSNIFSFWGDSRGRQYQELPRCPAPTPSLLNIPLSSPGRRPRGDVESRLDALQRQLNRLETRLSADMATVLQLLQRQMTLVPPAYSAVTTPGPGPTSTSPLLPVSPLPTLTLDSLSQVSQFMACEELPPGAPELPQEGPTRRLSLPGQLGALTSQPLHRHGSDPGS", "assay": "primary screen, population patch clamp on CHO cells stably expressing hERG; higher = less effect of the substance", "units": {"hERG current change (%, negative = inhibition) at 10uM": "%"}, "values": [
      {"smiles": "Cc1ccc(-c2noc(CSc3nnc(-c4ccncc4)n3-c3ccc(C)cc3)n2)cc1", "hERG current change (%, negative = inhibition) at 10uM": -42.9},
      {"smiles": "Cc1ccc(-c2n[nH]c(=O)c3ccccc23)cc1N", "hERG current change (%, negative = inhibition) at 10uM": 5.75},
      {"smiles": "N#Cc1cc2cc3c(cc2nc1NCCNC(=S)NCCCN1CCOCC1)OCO3", "hERG current change (%, negative = inhibition) at 10uM": 14.2},
      {"smiles": "CN(C)C(=O)c1noc2cc([N+](=O)[O-])ccc12", "hERG current change (%, negative = inhibition) at 10uM": -12},
      {"smiles": "COC(=O)c1cc(CSc2nnc(NC3CCCCC3)s2)oc1C", "hERG current change (%, negative = inhibition) at 10uM": -10.1},
      {"smiles": "COc1ccc(NC(=O)N2CCC(c3ccccc3)C2)c(OC)c1", "note": "(stereo not shown)", "hERG current change (%, negative = inhibition) at 10uM": -1.5},
      {"smiles": "COc1ccc(C2=NOC3(CC(=O)N(c4ccc(C)cc4)C3=O)C2)c(OC)c1", "note": "(stereo not shown)", "hERG current change (%, negative = inhibition) at 10uM": 4.08},
      {"smiles": "Cc1ccc2nc3c(cc(C#N)c(=N)n3Cc3cccnc3)c(=O)n2c1", "hERG current change (%, negative = inhibition) at 10uM": -60.4},
      {"smiles": "CC(C)N(C(=O)CSc1nnc(CSc2ncccn2)n1C)C(C)C", "hERG current change (%, negative = inhibition) at 10uM": 32.8},
      {"smiles": "O=C(CCCN1CCC(NC(=O)c2ccccc2)CC1)c1ccc(Cl)cc1", "hERG current change (%, negative = inhibition) at 10uM": -77.8},
      {"smiles": "CCN(Cc1ccccc1)C(=O)CN1C(=O)NC(CC)(c2ccc(F)cc2)C1=O", "note": "(stereo not shown)", "hERG current change (%, negative = inhibition) at 10uM": -7.55},
      {"smiles": "Cc1cccc(CN2CCCC(C(=O)Nc3ccccc3Oc3cccnc3)C2)c1", "note": "(stereo not shown)", "hERG current change (%, negative = inhibition) at 10uM": -43.9},
      {"smiles": "CC(C(=O)N1CCc2ccccc21)N1CCN(Cc2ccccc2)CC1", "note": "(stereo not shown)", "hERG current change (%, negative = inhibition) at 10uM": -34},
      {"smiles": "CN(C)CCCN(C(=O)COc1ccccc1)c1nc2cc3c(cc2s1)OCO3.Cl", "hERG current change (%, negative = inhibition) at 10uM": -65.4},
      {"smiles": "Cc1ccc(-c2c[n+]3c(n2-c2ccccc2)SCC3)cc1.[Br-]", "hERG current change (%, negative = inhibition) at 10uM": -35.8},
      {"smiles": "CCN1CCN(c2ccc(S(=O)(=O)N3CCCCC3)cc2NC(=O)/C=C/c2ccc(F)cc2)CC1", "hERG current change (%, negative = inhibition) at 10uM": -48.1},
      {"smiles": "Cc1nn(CCCC(=O)O)c(C)c1[N+](=O)[O-]", "hERG current change (%, negative = inhibition) at 10uM": 12.3},
      {"smiles": "Cc1cc(=O)n2nc(N3CCC(C(=O)NCCc4ccccc4)CC3)sc2n1", "hERG current change (%, negative = inhibition) at 10uM": -10.1},
      {"smiles": "CC(=O)c1c(C)n(C)c2ccc(OC(=O)c3ccc([N+](=O)[O-])cc3)cc12", "hERG current change (%, negative = inhibition) at 10uM": 17.2},
      {"smiles": "Cc1cc(C)n(-c2ccc(C(=O)N3CCN(S(=O)(=O)c4ccc(Cl)cc4)CC3)cc2)n1", "hERG current change (%, negative = inhibition) at 10uM": -25.8},
      {"smiles": "N/C(=N\\OC(=O)c1ccc2ccccc2c1)c1cccc([N+](=O)[O-])c1", "hERG current change (%, negative = inhibition) at 10uM": 5.05},
      {"smiles": "O=C(NCc1cccnc1)c1cn(-c2ccccc2)nc1-c1ccccc1", "hERG current change (%, negative = inhibition) at 10uM": -24.3},
      {"smiles": "COc1ccc(CCNC(=O)C2CC3Cn4c(nc5ccccc54)C3N2Cc2ccccc2)cc1", "note": "(stereo not shown)", "hERG current change (%, negative = inhibition) at 10uM": -49.7},
      {"smiles": "Cc1cc(C(=O)CSc2cccc[n+]2[O-])c(C)n1-c1ccccc1", "hERG current change (%, negative = inhibition) at 10uM": 13.9},
      {"smiles": "COc1ccc(/C=N\\NC(=O)COc2ccccc2Cl)cc1Cn1nc(C)cc1C", "hERG current change (%, negative = inhibition) at 10uM": 8.15},
      {"smiles": "CCN(CC)CCn1c(SCC(=O)Nc2ccc(F)cc2)nc2c(sc3ccccc32)c1=O.Cl", "hERG current change (%, negative = inhibition) at 10uM": -14.9},
      {"smiles": "Cc1ccc2c(c1)c1c(n2CC(O)CN2CCCCCC2)CCCC1.Cl", "note": "(stereo not shown)", "hERG current change (%, negative = inhibition) at 10uM": -65.6},
      {"smiles": "Cc1ccc(SCc2cc(=O)[nH]c(N3CCOCC3)n2)cc1", "hERG current change (%, negative = inhibition) at 10uM": -0.0128},
      {"smiles": "COc1ccc(CNC(=O)COc2ccc([N+](=O)[O-])cc2)cc1", "hERG current change (%, negative = inhibition) at 10uM": -64.5},
      {"smiles": "O=C(Nc1ccccc1)NC1CCN(CCCN2C(=O)c3ccccc3C2=O)CC1", "hERG current change (%, negative = inhibition) at 10uM": -61.4},
      {"smiles": "O=C(O)C(=O)O.OC(COCc1cccs1)CN1CCN(c2cccc(Cl)c2)CC1", "note": "(stereo not shown)", "hERG current change (%, negative = inhibition) at 10uM": -63.8},
      {"smiles": "Clc1ccc(-n2nnnc2-c2ccccc2)cc1", "hERG current change (%, negative = inhibition) at 10uM": -0.933},
      {"smiles": "CC(Oc1ccccc1Cl)C(=O)Nc1ccc(S(=O)(=O)Nc2nccs2)cc1", "note": "(stereo not shown)", "hERG current change (%, negative = inhibition) at 10uM": -0.857},
      {"smiles": "N#CCc1c(C#N)c(N)nc(N2CCCC(CO)C2)c1C#N", "note": "(stereo not shown)", "hERG current change (%, negative = inhibition) at 10uM": 1.82},
      {"smiles": "CCOc1ccc(N2C(=O)CC(NCCc3ccc(S(N)(=O)=O)cc3)C2=O)cc1", "note": "(stereo not shown)", "hERG current change (%, negative = inhibition) at 10uM": -22},
      {"smiles": "COc1ccc(C(CNC(=O)c2cccc(S(=O)(=O)N3CCCCC3)c2)N2CCCC2)cc1", "note": "(stereo not shown)", "hERG current change (%, negative = inhibition) at 10uM": -43.8},
      {"smiles": "C#Cc1ccc(CN2CCN(Cc3ccsc3)C(CCO)C2)cc1", "note": "(stereo not shown)", "hERG current change (%, negative = inhibition) at 10uM": -34.6},
      {"smiles": "O=C(NCC1CCCO1)c1ccc(COc2ccc(Br)cc2)cc1", "note": "(stereo not shown)", "hERG current change (%, negative = inhibition) at 10uM": -13.7},
      {"smiles": "COCc1nc2ccccc2n1CCc1ccccc1", "hERG current change (%, negative = inhibition) at 10uM": -33.6},
      {"smiles": "CCCCn1nc(C(=O)Nc2c(C)n(C)n(-c3ccccc3)c2=O)c2ccccc2c1=O", "hERG current change (%, negative = inhibition) at 10uM": -17.9},
      {"smiles": "COc1ccc(CNc2ncc(-c3ccccc3)n2C)c(OC)c1OC.O=C(O)C(=O)O", "hERG current change (%, negative = inhibition) at 10uM": -44.1},
      {"smiles": "COc1ccc(-n2nc(C(=O)NCC(=O)N3CCN(c4cccc(Cl)c4)CC3)c3ccccc3c2=O)c(OC)c1", "hERG current change (%, negative = inhibition) at 10uM": -2.74},
      {"smiles": "COc1ccccc1-n1cc(CN2CCN(C3CCCC3)C(CCO)C2)cn1", "note": "(stereo not shown)", "hERG current change (%, negative = inhibition) at 10uM": -15.3}
    ]}
  ]
}
